Laboratory results reported in PubChem BioAssay (NCATS).
Results filed as inconclusive are left out. Unmarked numbers belong to inactive results. The call rests on the fitted dose curve; in most records, active means well fitted cell-killing curve with a large enough effect; inconclusive means small, poorly fitted or top-dose-only effect; inactive means flat fitted curve, though single readings scatter.

assay: Cell Viability - LYMP2-012 (AID 982); settings: LYMP2-012 lymphoblastoid cell viability qHTS; series mostly up to 92.2 µM; activity change, negative = cytotoxicity: at the top concentration;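 further: cellular ATP by luciferase luminescence where a drop means cytotoxicity; cells exposed to compound for one day before reading; 0% = DMSO only and full loss = 92 µM tetraoctylammonium bromide; nearly all actives have a fitted effect of over 55% in size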
Description: NIH Chemical Genomics Center [NCGC]
NIH Molecular Libraries Screening Centers Network [MLSCN]
National Institutes of Environmental Health Sciences [NIEHS]
National Toxicology Program [NTP]
We have developed a 1536-well cell-based assay for quantitative high throughput screening (qHTS) against a number of cell lines to determine in vitro cytotoxicity of small molecules. This particular assay uses a human lymphoblastoid cell line (LYMP2-012) purchased from Coriell Institute for Medical Research.
NCGC Assay Protocol Summary:
The CellTiter-Glo luminescent cell viability assay (Promega) is a homogeneous method to measure the number of viable cells in culture. The end point readout of this assay is based on quantitation of intracellular ATP, an indicator of metabolic activity, using the luciferase reaction. Luciferase catalyzes the oxidation of beetle Luciferin to oxyluciferin and light in the presence of ATP. The luminescent signal is proportional to amount of ATP present.
Using the CellTiter-Glo luminescent cell viability assay, the amount of cellular ATP was measured in the lymphoblastoid cell line with complete culture medium following compound treatment for 24 hours. The assay was performed in opaque white Kalypsys 1536-well plates. In the screen, tetraoctylammonium bromide was used as positive control. Library compounds were measured for their ability to cause acute toxicity in the cell line, as reflected by a decrease in intracellular ATP levels, in a concentration-dependent manner. […] AC50 values were determined from concentration-response data modeled with the standard Hill equation.
qHTS protocol for CellTiter Glo lymphoblastoid cellular assay
[Step] [Parameter] [Value] [Description]
1. Reagent; 5 uL; 2500 lymphoblastoid cells/well
2. Time; 5 hr; 37 C incubation
4. Controls; 23 nL; Tetraoctylammonium bromide 6.4pM to 92 uM
5. Time; 24 hr; 37 C incubation
6. Reagent; 5 uL; CellTiter Glo reagent
7. Time; 30 min; Room Temperature
8. Detection; Luminescence; Viewlux plate reader
Keywords: cell viability, cytotoxicity, lymphoblastoid cell line, luminescence, NTPHTS, NTPHTS_NCGC, NIEHS, DSSTox, MLSMR, MLSCN, NIH Roadmap, qHTS, NCGC

| Structure (SMILES) | activity change, negative = cytotoxicity [%] |
| --- | --- |
| CC(C)(c1cc(Br)c(OCC(Br)CBr)c(Br)c1)c1cc(Br)c(OCC(Br)CBr)c(Br)c1 (stereo not given) | -11.5 |
| C=CC(=O)NC(C)C | -0.759 |
| C[C@@H]1CC2(OC3C[C@@]4(C)C5=CC[C@H]6C(C)(C)C(O[C@@H]7OC[C@@H](O)[C@H](O)[C@H]7O)CC[C@@]67C[C@@]57CC[C@]4(C)C31)OC(O)C1(C)OC21 (stereo not given in full) | -19.4 |
| CC/C(C)=N/O | -0.883 |
| C/C=C(/C)C#N | -2.25 |
| Nc1ccc(F)cc1F | -18.7 |
| CC(C)=CCC/C(C)=C/C=O | -15.2 |
| Cc1cccc(Br)c1 | -5.98 |
| Cc1ccc(C)o1 | 6.65 |
| CC(C)Nc1ccccc1 | 11.7 |
| Cc1ccc2c(c1[N+](=O)[O-])C(=O)c1ccccc1C2=O | -1.36 |
| Cc1cccc(C)c1O | -9 |
| C1COC1 | 3.6 |
| O=Cc1ccccc1Cl | 0.659 |
| ClCCl | 13.9 |
| c1ccc(Oc2ccccc2)cc1 | 8.08 |
| NC=O | 3.28 |
| O=[N+]([O-])c1ccc(NCCO)c(OCCO)c1 | -4.82 |
| CCN(C(=O)N(CC)c1ccccc1)c1ccccc1 | -12.3 |
| CCN(CC)c1cccc(O)c1 | -2.87 |

| Structure (SMILES) | activity change, negative = cytotoxicity [%] |
| --- | --- |
| COc1cccc2sc(N)nc12 | -11.2 |
| CCCC(Cl)CCCC(Cl)CCC(Cl)CCC(Cl)CCC(Cl)CCCC(Cl)CCC (stereo not given) | -12.2 |
| C=CC(=O)OCCCC | -0.602 |
| COCCOC(=O)c1ccccc1C(=O)OCCOC | -4.07 |
| FC(F)(F)c1cccc(Cl)c1 | 1.79 |
| Cc1cc(C)c(N)cc1C | 1.09 |
| CCN(Cc1ccccc1)c1ccccc1 | -4.25 |
| Cc1cc(C2(c3cc(C)c(O)cc3C)OS(=O)(=O)c3ccccc32)c(C)cc1O | -6.44 |
| CCCCC(CC)CO (stereo not given) | 2.33 |
| CSc1ccc(C=O)cc1 | 4.19 |
| Cc1ccc2ncccc2c1 | -0.273 |
| c1ccc(Nc2ccccc2)cc1 | -6.58 |
| Cc1ccc(S(=O)(=O)NC2CCCCC2)cc1 | -9.89 |
| CC(=O)C1(C)CC2=C(CCCC2(C)C)CC1C (stereo not given) | -2.21 |
| CC(O)CC(C)O (stereo not given) | -10.2 |
| CC(CCl)OC(C)CCl (stereo not given) | -9.58 |
| O=[N+]([O-])c1cccc(C(F)(F)F)c1 | 4.33 |
| CC(=O)OC(C)=O | 0.789 |
| Cc1ccc2ccccc2c1[N+](=O)[O-] | 4.01 |
| N#Cc1ccccc1 | -0.777 |
